HDAC3 inhib: HDAC3 deacetylase inhibitors, primary screen, biochemical, fluorescence, cell-free homogeneous; actives 0.15% (n = 320,000); inhibition, % at 8.3 µM; recombinant HDAC3, fluorogenic peptide/trypsin coupled; Histone deacetylase 3 (Homo sapiens), O15379; AID 2718, 2010; in the data active = inhibition above about 26%, passing the limit was not always enough
Cardio protect: cardioprotection against H2O2-induced cell death, primary screen, uHTS, H9c2 cells, ATPLite luminescence | H9c2 cardiomyocytes, H2O2 injury protection, 2 h | protection from H2O2 cell death, % at 20 µM | actives 0.63% (n = 360,000) | AID 588492, 2011;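 active = compounds giving at least 50% protection of heart cells from peroxide-induced death in the single-dose screen, raw or plate-pattern-corrected value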
GRK2 aptamer HTS: compounds blocking aptamer binding on GRK2 – biochemical, human GRK2, bead flow cytometry, HTS, primary screen; AID 488847, 2010; FAM-aptamer displacement from GRK2; inhibition of aptamer binding, % at 10 µM; Beta-adrenergic receptor kinase 1 (Homo sapiens), P25098; actives 0.59% (n = 330,000);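 active = inhibition of aptamer binding above 40%, roughly 3 SD of noise, on plates passing a quality check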;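 also: median bead fluorescence of bound FAM aptamer so fluorescent compounds give negative values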
Neddylation inh: inhibitors of cullin neddylation, primary screen, biochemical, TR-FRET, uHTS, NAE and Ubc12. NEDD8-conjugating enzyme Ubc12 (Homo sapiens) + NEDD8-activating enzyme E1 regulatory …. inhibition, % at 25 µM. actives 0.58% (n = 360,000). AID 651699, 2012; in the data active = inhibition above about 36%
Target sequence (P61081 whole entry, looked up): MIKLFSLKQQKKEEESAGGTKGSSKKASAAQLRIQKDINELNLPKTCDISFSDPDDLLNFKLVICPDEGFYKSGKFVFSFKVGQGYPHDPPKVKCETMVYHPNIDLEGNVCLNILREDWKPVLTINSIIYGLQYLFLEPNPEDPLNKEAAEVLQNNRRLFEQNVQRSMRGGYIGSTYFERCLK
Target sequence (Q13564 whole entry, looked up): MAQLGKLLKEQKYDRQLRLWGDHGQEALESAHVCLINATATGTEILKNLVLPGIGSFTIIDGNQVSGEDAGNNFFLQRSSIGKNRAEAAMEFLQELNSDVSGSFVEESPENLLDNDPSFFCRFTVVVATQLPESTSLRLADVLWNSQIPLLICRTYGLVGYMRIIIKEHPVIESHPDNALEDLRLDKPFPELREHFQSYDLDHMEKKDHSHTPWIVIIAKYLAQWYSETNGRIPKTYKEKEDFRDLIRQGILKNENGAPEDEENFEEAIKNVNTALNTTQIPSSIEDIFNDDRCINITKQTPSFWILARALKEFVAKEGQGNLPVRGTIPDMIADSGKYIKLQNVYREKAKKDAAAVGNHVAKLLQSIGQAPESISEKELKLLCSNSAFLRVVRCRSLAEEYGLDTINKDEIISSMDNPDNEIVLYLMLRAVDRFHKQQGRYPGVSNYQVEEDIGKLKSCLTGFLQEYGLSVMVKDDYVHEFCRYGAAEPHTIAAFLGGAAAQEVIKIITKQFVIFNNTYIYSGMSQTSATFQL
A number is an active result. The list is not random: actives were taken first. Their share in the collection is about 1.8%.

For CC[C@H](C)Cc1cn([C@@H](CCCN=C(NC(=O)OC(C)(C)C)NC(=O)OC(C)(C)C)C(=O)NCCCCCCCCCCC(=O)N2CCN(C(=O)OC(C)(C)C)CC2)nn1 the results were HDAC3 inhib 28.2, Cardio protect inactive, GRK2 aptamer HTS inactive and Neddylation inh inactive.
Screening Nc1nnc(CC(=O)N/N=C/c2ccc(-c3ccccc3)o2)s1 returned HDAC3 inhib inactive, Cardio protect inactive, GRK2 aptamer HTS inactive and Neddylation inh inactive.
Screening O=C(NNC(=O)C1CC1)c1cc(Cl)nc2ccccc12 returned HDAC3 inhib inactive, Cardio protect inactive and GRK2 aptamer HTS 75.0.
`COc1ccc(C(=O)n2nc(-c3ccco3)nc2N)cc1` gave HDAC3 inhib 84.1, Cardio protect inactive, GRK2 aptamer HTS inactive and Neddylation inh inactive.
For CN(C)Cc1cc(C(C)(C)C)cc(C(C)(C)C)c1O the results were HDAC3 inhib inactive, Cardio protect inactive, GRK2 aptamer HTS inactive and Neddylation inh inactive.
Screening O=C(COc1ccc(F)cc1)Nc1nc(-c2ccccn2)cs1 returned HDAC3 inhib inactive, Cardio protect 59, GRK2 aptamer HTS inactive and Neddylation inh inactive.
`O=C(CNC(=O)c1ccc2c(c1)OCCO2)N/N=C/c1ccc(O)cc1O` gave HDAC3 inhib inactive, Cardio protect 72, GRK2 aptamer HTS inactive and Neddylation inh inactive.
`Cc1occc1C(=O)N/N=C/c1ccc(N(C)C)cc1` gave HDAC3 inhib inactive, Cardio protect inactive, GRK2 aptamer HTS inactive and Neddylation inh 39.
Screening O=C1NCCN1CCNc1nc(NCC2CC2)nc2cc(-c3ccccc3)sc12 returned Cardio protect inactive and Neddylation inh inactive.
`COC(=O)[C@@]12CCCN1[C@H](c1ccc(-c3cccc(Cl)c3)c(OC)c1)[C@H]1C(=O)N(C)C(=O)[C@H]12` gave HDAC3 inhib inactive, Cardio protect inactive, GRK2 aptamer HTS inactive and Neddylation inh inactive.
CCCc1cc2c(cc1NC(=O)c1ccc(Br)cc1)OCO2 was read as HDAC3 inhib inactive, Cardio protect 56.4, GRK2 aptamer HTS inactive and Neddylation inh inactive.
CCCCn1c(SCC(=O)c2ccc(O)c(O)c2)nc2ccsc2c1=O was read as HDAC3 inhib inactive, Cardio protect 92, GRK2 aptamer HTS inactive and Neddylation inh inactive.
`COc1ccc(N(C(=O)c2ccncc2)S(=O)(=O)c2cccc([N+](=O)[O-])c2)cc1` gave HDAC3 inhib inactive, Cardio protect inactive, GRK2 aptamer HTS inactive and Neddylation inh inactive.
`Cc1cc(C)c(C)c(S(=O)(=O)Nc2ccccc2C(=O)O)c1C` gave HDAC3 inhib inactive, Cardio protect inactive, GRK2 aptamer HTS inactive and Neddylation inh 47.
`O=S(=O)(c1ccc2c(c1)OCCO2)N1CCCN(S(=O)(=O)c2c(F)cccc2F)CC1` gave HDAC3 inhib inactive, Cardio protect inactive, GRK2 aptamer HTS inactive and Neddylation inh inactive.
C(=N\Nc1nc2ccccc2[nH]1)/c1cccc2nccnc12 was read as HDAC3 inhib inactive, Cardio protect 51, GRK2 aptamer HTS inactive and Neddylation inh inactive.
OCOCCCn1c(C2CCCN2c2nc(-c3ccc(F)cc3)cs2)nc2cc(Cl)c(N3CCCCC3)cc21 (stereo not drawn) was read as HDAC3 inhib inactive, Cardio protect inactive, GRK2 aptamer HTS inactive and Neddylation inh inactive.
For N#CCCN(C(=O)CSc1n[nH]c(=O)[nH]c1=O)c1ccccc1 the results were HDAC3 inhib inactive, Cardio protect inactive, GRK2 aptamer HTS inactive and Neddylation inh inactive.
For COc1ccc(CCCC(=O)N/N=C/c2cccc(OC)c2O)cc1C the results were HDAC3 inhib inactive, Cardio protect 53, GRK2 aptamer HTS inactive and Neddylation inh inactive.
COc1ccc(C(=O)Nc2cccc(/C(C)=N\NC(=O)c3ccoc3C)c2)cc1OC was read as Cardio protect inactive and Neddylation inh inactive.
`Cc1cc(=O)oc2cc(OC(C)C)ccc12` gave HDAC3 inhib inactive, Cardio protect inactive and GRK2 aptamer HTS inactive.
For C(=C\c1cccc2ccccc12)/c1nnc(-c2cccs2)o1 the results were HDAC3 inhib inactive, Cardio protect inactive, GRK2 aptamer HTS inactive and Neddylation inh 47.4.
For Cc1c(/N=C(\[O-])Nc2ccc(Br)cc2)sn[n+]1C the results were HDAC3 inhib inactive, Cardio protect inactive, GRK2 aptamer HTS inactive and Neddylation inh inactive.
CC(=O)c1cccc(NC(=O)C(C)OC(=O)Cc2n[nH]c(=O)c3ccccc23)c1 (stereo not drawn) was read as HDAC3 inhib inactive, Cardio protect 77, GRK2 aptamer HTS inactive and Neddylation inh inactive.
`CCN(CC)CCn1nc2c3c(cccc3c1=O)-c1ccccc1-2` gave HDAC3 inhib inactive, Cardio protect inactive, GRK2 aptamer HTS inactive and Neddylation inh inactive.
Screening O=C(CCC(=O)N1CCSc2ccccc21)NCc1ccccc1 returned HDAC3 inhib inactive, Cardio protect inactive, GRK2 aptamer HTS inactive and Neddylation inh inactive.
